Measured values from ChEMBL document CHEMBL1961873, “Compounds: GSK PKIS; Assays: Nanosyn kinase panel” (2012).

Columns and labels:
[1] = target: T1, Mitogen-activated protein kinase 12 (Homo sapiens) (UniProt P53778); conditions: at 1 µM;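 note: values are averaged p38gamma kinase inhibition readings, compounds tested at 1 µM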
T1 sequence (whole entry): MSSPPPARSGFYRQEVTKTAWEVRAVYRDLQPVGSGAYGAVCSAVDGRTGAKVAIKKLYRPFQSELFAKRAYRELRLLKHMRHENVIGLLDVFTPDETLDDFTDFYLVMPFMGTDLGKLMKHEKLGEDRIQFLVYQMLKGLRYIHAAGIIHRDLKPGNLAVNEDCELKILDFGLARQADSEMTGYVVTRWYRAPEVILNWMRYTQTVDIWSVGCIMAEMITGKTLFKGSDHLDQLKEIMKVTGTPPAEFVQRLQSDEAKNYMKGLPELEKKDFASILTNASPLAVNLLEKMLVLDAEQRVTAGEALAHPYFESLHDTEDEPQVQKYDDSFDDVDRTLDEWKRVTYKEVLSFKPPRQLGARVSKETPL

[2] = target: SRSF protein kinase 1 (Homo sapiens) (UniProt Q96SB4); conditions: at 0.1 µM
SRSF protein kinase 1 (Homo sapiens), sequence (Q96SB4 whole entry, canonical isoform): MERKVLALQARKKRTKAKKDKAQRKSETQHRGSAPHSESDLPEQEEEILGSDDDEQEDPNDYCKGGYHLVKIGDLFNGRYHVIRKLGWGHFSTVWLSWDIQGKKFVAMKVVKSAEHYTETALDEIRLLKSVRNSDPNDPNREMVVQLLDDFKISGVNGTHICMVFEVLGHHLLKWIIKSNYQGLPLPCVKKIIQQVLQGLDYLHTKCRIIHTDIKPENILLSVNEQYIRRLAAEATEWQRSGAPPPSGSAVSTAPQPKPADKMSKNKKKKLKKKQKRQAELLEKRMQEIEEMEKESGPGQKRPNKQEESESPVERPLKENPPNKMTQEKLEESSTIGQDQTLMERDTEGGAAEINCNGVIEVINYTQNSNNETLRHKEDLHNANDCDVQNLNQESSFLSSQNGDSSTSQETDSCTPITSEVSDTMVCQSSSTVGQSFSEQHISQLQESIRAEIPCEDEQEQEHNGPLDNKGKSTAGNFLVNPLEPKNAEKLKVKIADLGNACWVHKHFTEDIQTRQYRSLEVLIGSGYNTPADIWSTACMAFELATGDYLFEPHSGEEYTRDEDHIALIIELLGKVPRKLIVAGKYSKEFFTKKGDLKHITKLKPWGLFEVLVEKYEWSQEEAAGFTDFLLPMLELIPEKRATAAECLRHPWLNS

[3] = target: SRSF protein kinase 1 (Homo sapiens) (UniProt Q96SB4); conditions: at 1 µM
[4] = target: Phosphatidylinositol 4,5-bisphosphate 3-kinase catalytic subunit alpha isoform (Homo sapiens) (UniProt P42336); conditions: at 0.1 µM
Phosphatidylinositol 4,5-bisphosphate 3-kinase catalytic subunit alpha isoform (Homo sapiens), sequence (P42336 whole entry, canonical isoform): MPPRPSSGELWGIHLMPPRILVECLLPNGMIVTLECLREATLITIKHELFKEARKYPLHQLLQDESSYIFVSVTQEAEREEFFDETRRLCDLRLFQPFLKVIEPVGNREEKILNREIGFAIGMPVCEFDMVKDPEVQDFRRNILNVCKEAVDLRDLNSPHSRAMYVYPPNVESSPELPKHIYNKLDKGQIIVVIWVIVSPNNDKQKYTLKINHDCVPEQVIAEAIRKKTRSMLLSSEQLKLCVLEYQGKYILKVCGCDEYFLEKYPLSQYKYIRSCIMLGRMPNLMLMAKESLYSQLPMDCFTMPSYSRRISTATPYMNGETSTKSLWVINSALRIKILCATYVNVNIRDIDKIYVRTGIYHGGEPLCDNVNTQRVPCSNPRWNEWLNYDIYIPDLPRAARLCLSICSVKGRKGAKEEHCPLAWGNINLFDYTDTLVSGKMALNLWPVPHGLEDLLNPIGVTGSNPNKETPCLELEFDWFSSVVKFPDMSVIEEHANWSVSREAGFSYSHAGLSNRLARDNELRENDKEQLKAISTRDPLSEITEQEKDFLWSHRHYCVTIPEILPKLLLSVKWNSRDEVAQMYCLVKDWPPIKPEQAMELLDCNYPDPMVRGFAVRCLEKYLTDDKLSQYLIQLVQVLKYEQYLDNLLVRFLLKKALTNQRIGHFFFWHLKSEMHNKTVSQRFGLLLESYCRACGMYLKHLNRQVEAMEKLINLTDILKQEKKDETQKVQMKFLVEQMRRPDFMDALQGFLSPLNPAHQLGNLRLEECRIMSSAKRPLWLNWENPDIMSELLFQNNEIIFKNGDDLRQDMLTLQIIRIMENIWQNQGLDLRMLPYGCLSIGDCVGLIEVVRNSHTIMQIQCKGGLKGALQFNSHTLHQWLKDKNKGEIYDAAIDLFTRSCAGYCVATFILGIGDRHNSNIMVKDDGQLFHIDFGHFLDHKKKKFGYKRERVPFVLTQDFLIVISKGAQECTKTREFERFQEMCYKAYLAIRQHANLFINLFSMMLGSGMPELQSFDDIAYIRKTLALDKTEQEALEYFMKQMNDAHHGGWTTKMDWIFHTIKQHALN

[5] = target: Phosphatidylinositol 4,5-bisphosphate 3-kinase catalytic subunit alpha isoform (Homo sapiens) (UniProt P42336); conditions: at 1 µM
[6] = target: T2, Phosphatidylinositol 4,5-bisphosphate 3-kinase catalytic subunit delta isoform (Homo sapiens) (UniProt O00329); conditions: at 0.1 µM
T2 sequence (whole entry): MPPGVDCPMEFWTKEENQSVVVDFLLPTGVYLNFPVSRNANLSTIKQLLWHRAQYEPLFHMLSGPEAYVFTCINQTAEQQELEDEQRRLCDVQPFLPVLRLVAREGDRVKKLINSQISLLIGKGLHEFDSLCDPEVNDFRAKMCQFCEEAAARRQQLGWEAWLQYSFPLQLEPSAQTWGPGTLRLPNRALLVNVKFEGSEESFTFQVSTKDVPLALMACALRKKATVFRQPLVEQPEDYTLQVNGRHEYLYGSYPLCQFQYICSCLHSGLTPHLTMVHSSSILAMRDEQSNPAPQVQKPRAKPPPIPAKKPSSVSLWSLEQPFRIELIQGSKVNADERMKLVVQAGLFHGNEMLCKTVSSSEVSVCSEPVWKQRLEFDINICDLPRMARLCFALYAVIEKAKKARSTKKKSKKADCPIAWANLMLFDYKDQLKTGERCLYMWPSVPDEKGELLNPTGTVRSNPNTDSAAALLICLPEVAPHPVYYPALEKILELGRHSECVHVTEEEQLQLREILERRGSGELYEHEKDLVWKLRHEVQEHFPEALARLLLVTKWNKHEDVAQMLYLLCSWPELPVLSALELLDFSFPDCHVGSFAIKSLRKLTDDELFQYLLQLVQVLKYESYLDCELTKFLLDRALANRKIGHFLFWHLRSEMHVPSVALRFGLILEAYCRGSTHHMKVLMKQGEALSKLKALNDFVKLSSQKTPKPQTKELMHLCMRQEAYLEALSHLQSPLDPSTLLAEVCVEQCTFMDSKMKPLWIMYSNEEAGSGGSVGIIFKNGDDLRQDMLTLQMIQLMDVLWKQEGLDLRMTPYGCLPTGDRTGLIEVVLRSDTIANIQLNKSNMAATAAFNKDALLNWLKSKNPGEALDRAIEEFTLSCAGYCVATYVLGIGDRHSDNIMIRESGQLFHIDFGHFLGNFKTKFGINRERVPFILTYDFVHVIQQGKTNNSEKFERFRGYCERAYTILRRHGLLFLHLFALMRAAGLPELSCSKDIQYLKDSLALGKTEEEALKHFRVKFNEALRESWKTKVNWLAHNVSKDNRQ

[7] = target: T2, Phosphatidylinositol 4,5-bisphosphate 3-kinase catalytic subunit delta isoform (Homo sapiens); conditions: at 1 µM
[8] = target: Phosphatidylinositol 4-kinase beta (Homo sapiens) (UniProt Q9UBF8); conditions: at 0.1 µM
Phosphatidylinositol 4-kinase beta (Homo sapiens), sequence (Q9UBF8 2-816 limits assumed): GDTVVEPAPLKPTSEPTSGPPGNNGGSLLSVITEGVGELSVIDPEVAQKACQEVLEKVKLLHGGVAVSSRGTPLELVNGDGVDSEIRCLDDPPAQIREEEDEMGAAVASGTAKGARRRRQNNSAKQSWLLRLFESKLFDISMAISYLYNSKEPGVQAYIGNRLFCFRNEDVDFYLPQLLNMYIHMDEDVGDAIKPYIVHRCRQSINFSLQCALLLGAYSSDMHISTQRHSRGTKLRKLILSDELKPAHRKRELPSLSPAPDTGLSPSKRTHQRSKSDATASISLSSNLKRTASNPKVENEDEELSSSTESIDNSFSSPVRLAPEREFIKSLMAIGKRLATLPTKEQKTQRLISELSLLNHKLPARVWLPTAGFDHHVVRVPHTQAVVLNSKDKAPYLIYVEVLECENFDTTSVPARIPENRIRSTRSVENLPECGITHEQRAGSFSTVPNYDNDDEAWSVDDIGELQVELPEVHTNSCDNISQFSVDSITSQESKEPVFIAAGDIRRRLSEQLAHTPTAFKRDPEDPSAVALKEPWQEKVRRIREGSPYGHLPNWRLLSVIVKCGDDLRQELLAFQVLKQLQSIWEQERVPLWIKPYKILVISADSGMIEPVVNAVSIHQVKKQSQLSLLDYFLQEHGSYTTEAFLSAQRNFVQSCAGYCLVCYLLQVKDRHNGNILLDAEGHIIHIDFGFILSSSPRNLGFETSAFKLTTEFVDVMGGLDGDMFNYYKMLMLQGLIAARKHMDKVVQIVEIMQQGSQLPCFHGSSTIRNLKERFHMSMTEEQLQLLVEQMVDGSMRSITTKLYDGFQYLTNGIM

[9] = target: Phosphatidylinositol 4-kinase beta (Homo sapiens) (UniProt Q9UBF8); conditions: at 1 µM
[10] = target: Sphingosine kinase 1 (Homo sapiens) (UniProt Q9NYA1); conditions: at 0.1 µM
Sphingosine kinase 1 (Homo sapiens), sequence (Q9NYA1 whole entry): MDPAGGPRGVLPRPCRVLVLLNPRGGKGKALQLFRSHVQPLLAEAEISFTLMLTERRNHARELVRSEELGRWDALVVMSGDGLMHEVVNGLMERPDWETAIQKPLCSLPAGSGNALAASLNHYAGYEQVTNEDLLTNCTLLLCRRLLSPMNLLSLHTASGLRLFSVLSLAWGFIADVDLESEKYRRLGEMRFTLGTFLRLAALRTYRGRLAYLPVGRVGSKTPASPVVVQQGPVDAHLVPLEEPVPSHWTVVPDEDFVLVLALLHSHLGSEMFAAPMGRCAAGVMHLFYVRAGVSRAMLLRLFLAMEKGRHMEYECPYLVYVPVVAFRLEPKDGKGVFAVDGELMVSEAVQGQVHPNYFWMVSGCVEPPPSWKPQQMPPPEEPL

[11] = target: Sphingosine kinase 1 (Homo sapiens) (UniProt Q9NYA1); conditions: at 1 µM
[12] = target: T3, Sphingosine kinase 2 (Homo sapiens) (UniProt Q9NRA0); conditions: at 0.1 µM
T3 sequence (whole entry): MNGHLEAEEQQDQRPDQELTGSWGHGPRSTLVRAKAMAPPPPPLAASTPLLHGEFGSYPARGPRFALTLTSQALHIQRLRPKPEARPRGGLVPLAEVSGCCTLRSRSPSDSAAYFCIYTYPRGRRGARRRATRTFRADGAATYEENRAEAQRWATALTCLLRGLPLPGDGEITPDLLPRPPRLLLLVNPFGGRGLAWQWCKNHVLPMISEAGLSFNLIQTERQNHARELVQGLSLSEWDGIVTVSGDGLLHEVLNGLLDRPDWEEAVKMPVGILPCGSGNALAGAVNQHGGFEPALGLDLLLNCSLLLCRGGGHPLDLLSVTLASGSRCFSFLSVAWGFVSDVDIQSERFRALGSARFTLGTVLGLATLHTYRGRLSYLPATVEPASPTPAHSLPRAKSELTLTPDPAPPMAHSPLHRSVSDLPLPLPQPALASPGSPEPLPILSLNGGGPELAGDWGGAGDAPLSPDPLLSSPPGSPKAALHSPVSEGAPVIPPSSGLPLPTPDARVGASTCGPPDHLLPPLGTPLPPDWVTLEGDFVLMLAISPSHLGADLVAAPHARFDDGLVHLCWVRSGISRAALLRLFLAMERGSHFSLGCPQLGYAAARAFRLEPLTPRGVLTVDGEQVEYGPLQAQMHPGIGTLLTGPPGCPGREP

[13] = target: T3, Sphingosine kinase 2 (Homo sapiens); conditions: at 1 µM
[14] = target: Casein kinase II subunit alpha (Homo sapiens) (UniProt P68400); conditions: at 0.1 µM
Casein kinase II subunit alpha (Homo sapiens), sequence (P68400 whole entry, looked up): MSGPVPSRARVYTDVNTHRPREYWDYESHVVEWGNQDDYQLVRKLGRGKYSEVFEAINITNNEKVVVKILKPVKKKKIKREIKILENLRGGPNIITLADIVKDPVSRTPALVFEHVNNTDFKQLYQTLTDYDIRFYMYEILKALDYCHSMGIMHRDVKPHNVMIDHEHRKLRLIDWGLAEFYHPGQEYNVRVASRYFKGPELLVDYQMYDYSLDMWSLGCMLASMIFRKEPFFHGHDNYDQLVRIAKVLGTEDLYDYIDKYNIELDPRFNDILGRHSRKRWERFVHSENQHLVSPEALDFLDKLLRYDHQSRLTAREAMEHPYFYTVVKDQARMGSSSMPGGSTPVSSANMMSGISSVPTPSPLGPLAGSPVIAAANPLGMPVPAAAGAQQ

[15] = target: Casein kinase II subunit alpha (Homo sapiens) (UniProt P68400); conditions: at 1 µM
[16] = target: T4, Inhibitor of nuclear factor kappa-B kinase subunit alpha (Homo sapiens) (UniProt O15111); conditions: at 0.1 µM
T4 sequence (whole entry): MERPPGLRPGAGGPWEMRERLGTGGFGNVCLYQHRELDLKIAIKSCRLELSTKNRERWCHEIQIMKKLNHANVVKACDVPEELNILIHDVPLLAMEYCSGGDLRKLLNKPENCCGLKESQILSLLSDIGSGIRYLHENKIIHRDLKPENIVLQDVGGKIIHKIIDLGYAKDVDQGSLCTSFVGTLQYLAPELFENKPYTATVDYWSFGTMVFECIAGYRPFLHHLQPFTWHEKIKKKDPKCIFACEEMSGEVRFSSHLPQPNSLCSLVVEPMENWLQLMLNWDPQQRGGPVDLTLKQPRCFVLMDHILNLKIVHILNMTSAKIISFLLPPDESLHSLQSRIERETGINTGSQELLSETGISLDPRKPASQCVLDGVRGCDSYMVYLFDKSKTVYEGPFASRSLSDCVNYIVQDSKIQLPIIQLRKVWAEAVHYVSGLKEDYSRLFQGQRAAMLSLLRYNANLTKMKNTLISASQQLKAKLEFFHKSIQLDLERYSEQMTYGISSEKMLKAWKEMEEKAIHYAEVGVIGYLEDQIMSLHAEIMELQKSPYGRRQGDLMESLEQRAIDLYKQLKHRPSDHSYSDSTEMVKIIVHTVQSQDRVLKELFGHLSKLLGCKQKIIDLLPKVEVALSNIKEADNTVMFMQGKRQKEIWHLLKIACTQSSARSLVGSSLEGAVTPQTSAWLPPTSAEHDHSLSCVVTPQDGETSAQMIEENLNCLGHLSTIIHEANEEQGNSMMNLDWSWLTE

[17] = target: T4, Inhibitor of nuclear factor kappa-B kinase subunit alpha (Homo sapiens); conditions: at 1 µM
[18] = target: T5, Inhibitor of nuclear factor kappa-B kinase subunit beta (Homo sapiens) (UniProt O14920); conditions: at 0.1 µM
T5 sequence (whole entry): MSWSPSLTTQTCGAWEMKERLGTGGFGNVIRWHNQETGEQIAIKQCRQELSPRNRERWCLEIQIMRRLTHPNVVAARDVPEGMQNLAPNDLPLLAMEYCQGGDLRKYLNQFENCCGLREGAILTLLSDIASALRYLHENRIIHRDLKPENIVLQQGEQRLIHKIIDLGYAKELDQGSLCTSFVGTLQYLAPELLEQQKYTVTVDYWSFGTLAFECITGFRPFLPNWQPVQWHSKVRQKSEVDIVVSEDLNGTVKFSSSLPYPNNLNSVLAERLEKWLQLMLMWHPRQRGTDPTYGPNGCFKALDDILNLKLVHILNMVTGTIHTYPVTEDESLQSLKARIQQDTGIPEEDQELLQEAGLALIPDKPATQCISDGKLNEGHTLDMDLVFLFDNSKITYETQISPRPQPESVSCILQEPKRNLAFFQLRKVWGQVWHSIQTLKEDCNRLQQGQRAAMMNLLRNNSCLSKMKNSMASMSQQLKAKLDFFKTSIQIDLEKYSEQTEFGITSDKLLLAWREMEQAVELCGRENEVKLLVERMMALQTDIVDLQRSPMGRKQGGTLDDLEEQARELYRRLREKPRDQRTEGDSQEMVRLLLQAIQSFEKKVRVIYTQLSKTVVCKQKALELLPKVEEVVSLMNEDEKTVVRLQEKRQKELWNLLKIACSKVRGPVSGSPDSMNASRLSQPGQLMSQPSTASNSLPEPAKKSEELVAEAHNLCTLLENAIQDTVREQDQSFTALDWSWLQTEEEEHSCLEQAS

[19] = target: T5, Inhibitor of nuclear factor kappa-B kinase subunit beta (Homo sapiens); conditions: at 1 µM
[20] = target: T6, Inhibitor of nuclear factor kappa-B kinase subunit epsilon (Homo sapiens) (UniProt Q14164); conditions: at 0.1 µM;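 note: mean inhibition of IKKε reported, from the GSK PKIS dataset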
T6 sequence (whole entry): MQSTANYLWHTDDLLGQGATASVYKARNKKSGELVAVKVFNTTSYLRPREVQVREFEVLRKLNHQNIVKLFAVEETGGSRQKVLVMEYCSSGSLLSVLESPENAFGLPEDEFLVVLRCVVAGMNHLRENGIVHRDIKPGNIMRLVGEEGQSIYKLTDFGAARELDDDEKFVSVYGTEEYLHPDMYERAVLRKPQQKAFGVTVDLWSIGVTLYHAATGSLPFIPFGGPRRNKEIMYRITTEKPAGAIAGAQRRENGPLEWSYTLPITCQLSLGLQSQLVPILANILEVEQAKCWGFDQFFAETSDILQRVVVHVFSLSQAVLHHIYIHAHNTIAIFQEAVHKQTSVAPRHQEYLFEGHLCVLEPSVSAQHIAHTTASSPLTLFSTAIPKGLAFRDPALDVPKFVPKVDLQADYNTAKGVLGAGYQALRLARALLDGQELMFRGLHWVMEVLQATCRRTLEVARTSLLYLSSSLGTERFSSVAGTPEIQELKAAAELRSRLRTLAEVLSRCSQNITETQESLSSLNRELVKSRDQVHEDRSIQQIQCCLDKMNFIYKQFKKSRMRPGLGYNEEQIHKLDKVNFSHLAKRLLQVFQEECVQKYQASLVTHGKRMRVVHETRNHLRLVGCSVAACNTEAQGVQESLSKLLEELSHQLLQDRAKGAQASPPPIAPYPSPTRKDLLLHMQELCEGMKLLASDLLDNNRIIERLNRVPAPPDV

Row | SMILES | inhibition [1] [%] | inhibition [2] [%] | inhibition [3] [%] | inhibition [4] [%] | inhibition [5] [%] | inhibition [6] [%] | inhibition [7] [%] | inhibition [8] [%] | inhibition [9] [%] | inhibition [10] [%] | inhibition [11] [%] | inhibition [12] [%] | inhibition [13] [%] | inhibition [14] [%] | inhibition [15] [%] | inhibition [16] [%] | inhibition [17] [%] | inhibition [18] [%] | inhibition [19] [%] | inhibition [20] [%]
1 | COc1cc(N2CCN(C(C)C)CC2)ccc1Nc1nc(Nc2ccc(F)cc2C(N)=O)c2cc[nH]c2n1 | 2.22 | -2.51 | 1.46 | 0.53 | 0.95 | -1.34 | 2.71 | 0.5 | -1.98 | 0.81 | 0.04 | -0.73 | -1.03 | 15.7 | 54.7 | 0.45 | -0.19 | 2.59 | 3.32 | 0.77
2 | CN(C)CCOc1ccc(-c2nc(-c3ccncc3)c(-c3ccc4c(c3)CC/C4=N\O)[nH]2)cc1 | 1.28 | -0.47 | -0.41 | 3.08 | 3.29 | 1.62 | 4.12 | -1.17 | -2.78 | 11.7 | -0.62 | -0.49 | -0.4 | 3.04 | 7.33 | 6.61 | 7.1 | 0.93 | 0.86 | 9.22
3 | N#Cc1c(NC(=O)CN2CCOCC2)sc2c1CCCC2 | 3.63 | -1.48 | 3.81 | 3.43 | 3.19 | 0.47 | 0.45 | 0.92 | -0.98 | 0.08 | -2.59 | 1.39 | -0.6 | 6.02 | 10.9 | 6.78 | 6.16 | 4.25 | 5.09 | 9.02
